Values joined by “and” are separate entries in the source; they are usually repeats but may differ in a detail not shown here. Equal entries are not always repeated. Out of some 34,000 compounds screened, about 290 (0.85%) showed an effect of 50% or more. Only a selection was taken, and strong results are over-represented in it overall.
Tested on: Plasmodium falciparum
Assay: Plasmodium falciparum sporozoite viability assay
Assay type: functional, organism-based
Parameters: scale not given: in the data most compounds retested in dose-response had high values

Compound	Percent Effect	Percent Effect (10 mM as filed; unlikely as a test dose)
Cc1cc(C)n(CC2CCCN2C(=O)CCc2ccncc2)n1 (stereo not given)	1.423%	
CN(C)CCNC(=O)[C@H]1C[C@@H]2CN(C(=O)NCc3ccccc3)C[C@H]1O2.O=C(O)C(F)(F)F	-11.68%	
Cc1ccc(Nc2nccc(C3CCCN(CC(=O)N(C)C)C3)n2)nc1 (stereo not given)		76.43% and 66.32% and 68.98%
Cc1nnc2n1CCN(CCOc1ccccc1)C2		-26.14% and -25.56% and -5.728%
CC(Cn1cccn1)NC(=O)NCCc1cccnc1 (stereo not given)	12%	
CN(C)c1ncccc1CNS(=O)(=O)c1ccc(F)cc1F	5.626%	
CC(=O)N1Cc2ccccc2CC1C(=O)Nc1cc(C)ccn1 (stereo not given)		71.78% and 85.23%
c1cnc(-c2nc(CN3CCCC(N4CCCC4)C3)cs2)nc1 (stereo not given)	5.451%	
Nc1nccnc1CC1CCCN(Cc2cccc3[nH]ccc23)C1 (stereo not given)	4.859%	
CNC(=O)CN1CCCC12CCN(C(=O)c1ccccc1F)CC2.O=C(O)C(F)(F)F	-2.189%	
CCC(=O)Nc1ccc(N2CCC(OC)CC2)c(C(F)(F)F)c1	1.93%	
O=C(NC1CCCC1)C1Cc2nc(-c3ccsc3)sc2N1CC1CC1 (stereo not given)		9.544% and 5.829% and 5.902%
O=C(NCCc1ccccn1)Nc1cc(C(F)(F)F)c[nH]c1=O	1.519%	
O=C(C1CCOCC1)N1CC[C@@H](O)[C@@H]1Cc1ccccc1	-0.722%	
COCCS(=O)(=O)N(Cc1cscn1)c1ccccc1	1.643%	
CN(C)C(=O)N1CCN(Cc2cnc(-c3ccsc3)s2)CC1	-10.41%	
O=C(c1[nH]nc(C2CC2)c1Cl)N1CCN(C2CC2)C(=O)C1		67.53% and 69.62%
COc1ccc2cc(C3CN(C(=O)COC(C)C)CCO3)ccc2c1 (stereo not given)		38.96% and 58.61% and 49.31%
CN1CCN(Cc2cn3c(n2)CN(Cc2ccc(F)cc2)CC3)CC1.O=C(O)C(F)(F)F.O=C(O)C(F)(F)F.O=C(O)C(F)(F)F	11.14%	
Cc1cc(C(F)(F)F)n2nc(C3CCN(S(C)(=O)=O)CC3)cc2n1		-9.274% and -13.96% and -8.495%

Compound	Percent Effect	Percent Effect (10 mM as filed; unlikely as a test dose)
Fc1cccc(Cc2cncc(C3CCCN3C3CCOCC3)n2)c1 (stereo not given)	-10.3%	
CC(=O)NC1CCCN(C(=O)CNc2cc(Cl)cc(Cl)c2)C1 (stereo not given)	-3.441%	
OCC1CCCN1c1cc(NCCc2ccccn2)ncn1 (stereo not given)		91.05% and 79.59%
Cc1sc2c(C3CCNCC3)nc(Nc3cccc(F)c3)n2c1C.Cl		63.64% and 42.54% and 49.37%
CCC1c2ccsc2CCN1C(=O)NCc1ccc(C)nc1 (stereo not given)	6.154%	
Cc1ccc(-c2cccc(CC3(C(=O)O)CCOCC3)c2)c(C)c1	-5.038%	
CCCn1cc(C(=O)N2CCOC(c3nc(-c4cccs4)no3)C2)cn1 (stereo not given)		42.39% and 34.52% and 29.79%
CC(c1ccncn1)N(C)Cc1cc2cc3c(cc2[nH]c1=O)OCO3 (stereo not given)		36.77% and 42.23% and 61.28%
O=C(CCn1cc(Cl)cn1)Nc1ccc2c(c1)OCCO2		65.57% and 50.96%
CN(Cc1ccccc1)C(=O)CCNc1ncccc1C#N	-0.1304%	
CCN1CCCn2c(nc(CNC(=O)c3ccsc3)cc2=O)C1	-13.03%	
CCCc1nc(CN2CCN(CC(O)c3ccccc3)CC2)no1 (stereo not given)		-24.09% and -24.64% and -18.14%
CC(=O)Nc1nc2c(s1)C1(CCN(C)CC1)Nc1ccccc1S2	12.96%	
c1ccc(-c2noc([C@@H]3Cc4nc[nH]c4CN3)n2)cc1		8.153% and 22.58%
CN1CCOC(C(=O)Nc2ccc3[nH]nnc3c2)C1 (stereo not given)		-26.35% and -20.34%
CCN(CC)Cc1ccc(C(=O)N2CCCC2Cn2cccn2)o1 (stereo not given)	-5.987%	
Cc1cc(CN2CCCC(c3cc(C(F)(F)F)[nH]n3)C2)no1 (stereo not given)	9.793%	
CCc1nc(CNC2CCCc3c2cnn3CC)cs1 (stereo not given)		-15.59% and -14.06%
CCc1noc(CN(CC)Cc2cc3cc(C)ccc3[nH]c2=O)n1	-10%	
Cc1nnc(CN(C)Cc2nc3c(s2)CCCC3)o1		69.64% and 55.12% and 51.62%

Compound	Percent Effect	Percent Effect (10 mM as filed; unlikely as a test dose)
O=C(O)CC(O)(CC(=O)O)C(=O)O.OC1CCN(Cc2ccnc(-c3cccnc3)n2)CC1	-11.33%	
O=C(c1cc(=O)c(OCc2ccccc2)co1)N1CCSCC1	-8.629%	
COCC(=O)N1CC(c2ccnc(Nc3ccc(C)cn3)n2)C1		0.1159% and 3.964% and -12.15%
CC(=O)N1CCCC1C(=O)NCCOc1cccc(F)c1 (stereo not given)	-6.239%	
O=C(CCn1cccn1)NS(=O)(=O)N1CCCc2ccccc21		88.08% and 94.17% and 83.19%
Cc1cc(C(=O)N2CCc3nnc(N)cc3C2)c(C)n1-c1cccnc1		-13.69% and -18.44% and -9.069%
Cc1ccc(Sc2ccc(N3CCCC(C(=O)O)C3)nn2)cc1 (stereo not given)		24.7% and 21.38%
Cc1cc(C(=O)N2CCC3(C2)CN(c2cccnc2)C(=O)CN3C)[nH]n1.O=C(O)C(F)(F)F.O=C(O)C(F)(F)F (stereo not given)	9.444%	
O=C(CCc1ccccc1)N1CC(n2cncn2)C1	7.531%	
CC(C)C(=O)N1CCCC(c2cncc(Oc3cccnc3)n2)C1 (stereo not given)	-4.997%	
O=C(O)C1CCN(c2ccc(Sc3ccc(Br)cc3)nn2)CC1		-3.247% and -5.657%
O=C(Nc1ccccc1)c1nn(C2CCS(=O)(=O)C2)c2c1CCCC2 (stereo not given)		23.34% and 42.14% and 38.32%
Cc1ccnc(NC(=O)c2cncc(C3CCNCC3)n2)c1	28.13%	
CC(C)c1n[nH]c(C(=O)NC(C)c2ccncc2)c1Br (stereo not given)		40.84% and 49.25% and 43.96%
CSCC[C@H](N)c1nnc(SCc2cc(C)ccc2C)o1.Cl	-8.516%	
Cc1nc(Nc2cnccn2)cc(C2CCN(c3ncccn3)C2)n1 (stereo not given)	4.755%	
CCC1=N[C@@]2(CC[C@@H]3CN(Cc4ccc(Cl)cc4)C[C@@H]32)C(=O)N1C.O=C(O)C(F)(F)F	-5.486%	
CN1CCn2nc(-c3nc4ccccc4n3C)cc2C1		21.76% and 43.98%
OCC(CO)N1CCCC(Cc2cnc(Nc3ccccn3)cn2)C1 (stereo not given)	3.086%	
CCc1cc(C(=O)N2CCc3nc4c(C)csc4c(=O)n3CC2)on1	-3.013%	
